A short description of assay [1]: HepG2 viability counterscreen (readout 2: ATP content) against the NCATS DSHEA and TCM libraries (AID 1794840).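 Note: HepG2 cells exposed to substances for about 24 h; 0% is about no effect.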 In a few lines: (§1)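 HepG2 cells (1,000 cells/well) attached ~4 h, then treated ~24 h at 37C with substances. Protease activity read by GF-AFC (25 uM final, 30 min, Ex/Em 380/510 nm); ATP content then by CellTiter-Glo luminescence.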
The nature of assay [2]: HepG2 viability counterscreen (readout 1: protease activity) against the NCATS DSHEA and TCM libraries (AID 1794841).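 Note: cells exposed to compounds for about 24 h before the protease read; 0% is about no effect.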 The essentials:
as §1

The target of assay [3] is Cytochrome P450 3A4 (Homo sapiens) (UniProt P08684). Put plainly: qHTS for inhibitors of CYP3A4 against the NCATS DSHEA and TCM libraries (AID 1919971).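 Note: % is set by controls: 0 for no effect and ±100 for the full control effect; inhibition lowers luminescence from luciferin made by CYP3A4.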 In a few lines: (§2)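 Read-out is luminescence after P450-Glo detection (30 min, RT). Before that: 15 min compound–enzyme preincubation, then 30-45 min reaction with 1x NADPH regeneration solution, substrate concentration isoform-specific.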
Sequence of Cytochrome P450 3A4 (Homo sapiens) (P08684 whole entry, looked up, canonical isoform): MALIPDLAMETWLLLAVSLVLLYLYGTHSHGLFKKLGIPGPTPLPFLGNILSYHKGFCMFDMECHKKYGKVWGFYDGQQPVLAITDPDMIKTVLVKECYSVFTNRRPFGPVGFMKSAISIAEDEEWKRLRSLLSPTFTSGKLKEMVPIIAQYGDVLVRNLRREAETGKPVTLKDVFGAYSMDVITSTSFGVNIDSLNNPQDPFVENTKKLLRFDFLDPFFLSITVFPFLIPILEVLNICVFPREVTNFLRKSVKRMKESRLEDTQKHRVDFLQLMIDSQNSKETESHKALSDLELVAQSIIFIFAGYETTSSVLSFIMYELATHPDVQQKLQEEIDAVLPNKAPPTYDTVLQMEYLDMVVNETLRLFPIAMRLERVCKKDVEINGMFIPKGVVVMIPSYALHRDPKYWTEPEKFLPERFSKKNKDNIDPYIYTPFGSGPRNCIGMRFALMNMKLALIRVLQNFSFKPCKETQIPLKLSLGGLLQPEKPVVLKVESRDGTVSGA
A general note: qHTS replaces the single test concentration by a dilution series.

Assay [4] addresses Cytochrome P450 2D6 (Homo sapiens) (UniProt P10635). Briefly: qHTS for inhibitors of CYP2D6 against the NCATS DSHEA and TCM libraries (AID 1919972). Note: % is set by controls: 0 for no effect and ±100 for the full control effect. The essentials:
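Luminescent P450-Glo read-out of CYP2D6 turnover of a luciferin substrate after NADPH-driven reaction of 30-45 min at room temperature. Compounds were first preincubated 15 min with enzyme at titrated concentrations; quinidine was the intraplate control.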

The target of assay [5] is Cytochrome P450 2C9 (Homo sapiens) (UniProt P11712). Put plainly: qHTS for inhibitors of CYP2C9 against the NCATS DSHEA and TCM libraries (AID 1919973). Note: potency is the fitted concentration of half-maximal effect. The essentials: as §2
Sequence of Cytochrome P450 2C9 (Homo sapiens) (P11712 whole entry, looked up): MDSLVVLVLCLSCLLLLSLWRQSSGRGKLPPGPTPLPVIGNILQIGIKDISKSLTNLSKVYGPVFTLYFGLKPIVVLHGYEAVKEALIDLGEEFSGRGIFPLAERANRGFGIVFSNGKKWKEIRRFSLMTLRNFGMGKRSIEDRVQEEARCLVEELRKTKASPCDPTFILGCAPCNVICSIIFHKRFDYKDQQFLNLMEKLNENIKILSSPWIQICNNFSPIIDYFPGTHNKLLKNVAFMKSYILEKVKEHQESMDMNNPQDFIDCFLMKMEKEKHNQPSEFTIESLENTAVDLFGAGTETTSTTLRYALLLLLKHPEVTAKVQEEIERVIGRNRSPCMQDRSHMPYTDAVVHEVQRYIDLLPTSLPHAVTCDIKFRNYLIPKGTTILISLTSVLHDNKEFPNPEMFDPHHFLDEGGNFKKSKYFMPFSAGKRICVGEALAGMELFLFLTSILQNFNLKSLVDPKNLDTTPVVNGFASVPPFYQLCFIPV
Assay [6] is described as follows: KB-3-1 P-gp reporter qHTS against the NCATS DSHEA and TCM libraries (AID 1919975). Note: 0% is about no effect. The essentials:
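Parental KB-3-1 human cervical adenocarcinoma cells (500 cells/well, DMEM + 10% FBS) were treated with substances for ~72 h at 37C; viability was read by CellTiter-Glo luminescence.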

For assay [7], the target named is Cytochrome P450 1A2 (Homo sapiens) (UniProt P05177). Briefly: qHTS for inhibitors of CYPIA2 against the NCATS DSHEA and TCM libraries (AID 1919976). Note: potency is the fitted concentration of half-maximal effect. The essentials: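 CYP1A2 + luciferin substrate, 100 mM KPO4-type buffer; cmpd 15 min RT; 1x NADPH regen, 30-45 min RT dark; detection reagent 30 min RT; luminescence. Minus-enzyme wells as background; furafylline intraplate control.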
Sequence of Cytochrome P450 1A2 (Homo sapiens) (P05177 whole entry, looked up): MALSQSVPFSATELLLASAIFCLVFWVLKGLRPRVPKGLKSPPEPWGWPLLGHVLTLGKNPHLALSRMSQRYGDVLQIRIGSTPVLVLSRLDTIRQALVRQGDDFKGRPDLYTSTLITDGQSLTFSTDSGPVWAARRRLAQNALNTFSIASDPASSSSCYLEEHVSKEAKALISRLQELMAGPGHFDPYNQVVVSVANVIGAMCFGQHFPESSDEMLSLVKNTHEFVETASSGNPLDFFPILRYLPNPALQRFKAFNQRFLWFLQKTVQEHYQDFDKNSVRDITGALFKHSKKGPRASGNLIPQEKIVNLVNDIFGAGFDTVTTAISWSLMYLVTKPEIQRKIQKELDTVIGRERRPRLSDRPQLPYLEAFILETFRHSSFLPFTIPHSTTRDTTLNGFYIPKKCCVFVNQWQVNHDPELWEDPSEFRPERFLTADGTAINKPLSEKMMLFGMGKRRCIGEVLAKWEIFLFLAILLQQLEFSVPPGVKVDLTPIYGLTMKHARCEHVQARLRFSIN

A short description of assay [8]: qHTS Counterscreen for compound interference against the NCATS DSHEA and TCM libraries (AID 1919978). Note: % of control where 0% means no effect. The note with it: firefly luciferase detection reagent interference, luminescence. The essentials:
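D-luciferin (1 uM final) or 100 mM potassium phosphate buffer alone was preincubated 15 min at RT with compounds (19.5 nM to 39.8 uM final). Luciferin detection reagent was then added and luminescence read after 30 min at RT.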

Assay [9] in a line: Dual reporter qHTS for agonist of Pregnane X Receptor (hPXR) against the NCATS DSHEA and TCM libraries: Fluorescence readout (AID 1920058). Note: 0% is about no effect. The essentials: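 HepG2 hPXR-Luc, 2000 cells/well, 5 h attach; cpds ~24 h, 37 °C/5% CO2; CellTiter-Fluor 1 h; fluor. Ex/Em 405/540 nm = viability.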
Assay [10] concerns the target Nuclear receptor subfamily 1 group I member 2 (Homo sapiens) (UniProt O75469). Briefly: Dual reporter qHTS for agonist of Pregnane X Receptor (hPXR) against the NCATS DSHEA and TCM libraries: Luminescence readout (AID 1920059). Note: 0% is about no effect. The essentials:
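Luminescent PXR reporter read (ONE-Glo) after a CellTiter-Fluor viability read, following 24 h, 37C treatment of HepG2 cells stably carrying hPXR-Luc.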

Assay [11] has the same target. Briefly: Dual reporter qHTS for antagonist of Pregnane X Receptor (hPXR) against the NCATS DSHEA and TCM libraries: Luminescence Readout (AID 1920060).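 Note: HepG2 cells carrying hPXR luciferase reporter stimulated with rifampicin at 2 µM; 0% is about no effect.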 The essentials:
(§3)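 In antagonist mode, 2 uM rifampicin was added to hPXR-Luc HepG2 cells alongside test substances, incubated 24 h at 37 C; luminescence gave reporter activity, and CellTiter-Fluor fluorescence (405/540 nm) gave viability.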

The nature of assay [12]: Dual reporter qHTS for antagonist of Pregnane X Receptor (hPXR) against the NCATS DSHEA and TCM libraries: Fluorescence Readout (AID 1920061). Note: 0% is about no effect. The essentials:
as §3

Assay [13] is described as follows: Stat Signaling Pathway (AID 446; active = well fitted curve in either direction with a large enough effect, not every such curve was filed as active;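 note: ME-180 cervical cancer cells given 40 pM IL-6 alongside compound; SIE-controlled beta-lactamase reporter measured as 460/530 nm FRET emission ratio; % is set by controls: 0 for no effect and ±100 for the full control effect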). In a few lines: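 Reporter line: ME-180 cervical carcinoma, SIE-beta-lactamase. Treatment: compound with 40 pM IL-6, 5 hrs, 37 C, in low-serum OPTI-MEM with 10 mM HEPES pH 7.3. Detection: 460/530 nm fluorescence.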
Assay [14] concerns the target Glucocorticoid receptor (Homo sapiens) (UniProt P04150). Briefly: GR-GFP Redistribution (AID 450;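 active = compounds whose dose series gives a full or clear partial fitted curve of increased nuclear translocation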; note: potency is the fitted concentration of half-maximal effect). The settings on record: U2OS GR-GFP nuclear translocation, laser cytometry, 2 h.
For assay [15], the target named is Mitogen-activated protein kinase 10 (Mus musculus) (UniProt Q61831). Put plainly: JNK3 AlphaScreen Assay (AID 530; active = well fitted curve in either direction with a large enough effect, not every such curve was filed as active;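 note: kinase came from lysate of stimulated human HepG2 cells; signal reports phosphorylation of biotinylated GST-cJun 1-79 at Ser73 with 10 µM ATP; series mostly up to about 57 µM; % is set by controls: 0 for no effect and ±100 for the full control effect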). The essentials: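 Compound titrations were preincubated 15 minutes at room temperature with substrate, antibody and pre-activated JNK3-containing HepG2 lysate. Reactions were started with 10 uM ATP and stopped with EDTA-containing bead buffer for AlphaScreen detection.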
A general note: Bead proximity is the source of the signal in Alpha formats.

Assay [16] has as its target Dual specificity protein kinase CLK4 (Homo sapiens) (UniProt Q9HAZ1). Put plainly: qHTS Assay for Inhibitors of CDC-like Kinase 4 (ADP-FP Assay) (AID 1795). Note: series mostly up to about 50 µM; % is set by controls: 0 for no effect and ±100 for the full control effect; nearly all actives have a fitted effect of over 60% in size. The essentials: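 Recombinant human Clk4 (6.25 nM) phosphorylated RS repeat peptide (100 uM) with 1 uM ATP in Tris pH 7.5/MgCl2/EGTA/DTT/Triton buffer for one hour. ADP was quantified by Transcreener competitive fluorescence polarization against an ADP calibration curve.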

Assay [17] deals with Ubiquitin carboxyl-terminal hydrolase 1 (Homo sapiens) (UniProt O94782). Briefly: Inhibitors of USP1/UAF1: Pilot qHTS (AID 504865).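 Note: rhodamine fluorescence freed from ubiquitin-rhodamine substrate followed over time; top concentration of the series differs between compounds; % is set by controls: 0 for no effect and ±100 for the full control effect; nearly all actives have a fitted effect of over 35% in size.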 In a few lines:
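USP1/UAF1 complex (1nM) preincubated with compound 15 min at room temperature, then Ub-Rho substrate (150nM final) added. Fluorescence read kinetically at 480/540 nm, 6 reads every 60 seconds. Buffer: 50mM HEPES pH 7.8, 0.5mM EDTA, 0.1 mg/ml BSA, 1mM TCEP, 0.01% Tween-20.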

Assay [18] can be described thus: Viability counterscreen for antagonist of constitutive androstane receptor (CAR) against the NCATS DSHEA and TCM libraries (AID 1794837).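 Note: compound exposure lasted 24 h before viability reading; 0% is about no effect.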 In a few lines: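 HepG2-CYP2B6-hCAR cells (2,500/well) were allowed to attach for 5 h, then exposed to compounds with 48 uM CITCO for 24 h at 37C. Viability was read by CellTiter-Fluor fluorescence after 1 h.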
(Counterscreens check selectivity or assay interference.)

Assay [19] is described as follows: Viability counterscreen for agonist of constitutive androstane receptor (CAR) against the NCATS DSHEA and TCM libraries (AID 1794838). Note: 0% is about no effect. In a few lines: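 HepG2-CYP2B6-hCAR cells (2,500/well) attached 5 h, then got compounds plus 0.75 uM PK11195 final. After 24 h at 37C, viability read by CellTiter-Fluor fluorescence (Ex/Em 405/540 nm).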
For assay [20], the target named is Nuclear receptor subfamily 1 group I member 3 (Homo sapiens) (UniProt Q14994). Briefly: Primary qHTS for agonist of constitutive androstane receptor (CAR) against the NCATS DSHEA and TCM libraries (AID 1794839). Note: potency is the fitted concentration of half-maximal effect. The essentials: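 HepG2-CYP2B6-hCAR cells (2,500/well) were attached for 5 h, then treated for 24 h at 37 °C with compounds plus 0.75 µM PK11195. Luciferase luminescence (ONE-Glo) was read, with CellTiter-Fluor viability (Ex/Em 405/540 nm).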
Sequence of Nuclear receptor subfamily 1 group I member 3 (Homo sapiens) (Q14994 whole entry, looked up): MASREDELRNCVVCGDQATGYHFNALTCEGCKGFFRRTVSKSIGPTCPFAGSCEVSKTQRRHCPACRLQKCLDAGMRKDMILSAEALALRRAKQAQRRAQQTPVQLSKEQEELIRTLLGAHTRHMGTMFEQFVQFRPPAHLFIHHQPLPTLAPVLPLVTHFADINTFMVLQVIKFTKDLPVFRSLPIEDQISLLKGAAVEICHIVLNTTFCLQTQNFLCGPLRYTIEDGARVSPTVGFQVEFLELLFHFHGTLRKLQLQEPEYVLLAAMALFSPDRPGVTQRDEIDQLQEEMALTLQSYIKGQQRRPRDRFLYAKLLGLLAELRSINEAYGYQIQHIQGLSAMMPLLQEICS

Structures are written as SMILES. A number with no mark means an inactive call. Records with an inconclusive call do not appear. Calls of active or inactive are those of the source. Unless noted, calls come from the whole dose curve; as a rule, active = well fitted curve in the direction sought with a large enough effect; inconclusive = small, poorly fitted or top-dose-only effect, or another doubt; inactive = no such curve, though single readings can be large; an effect the other way counts as inactive or inconclusive. Where only a bound is given, the exact number is not on record here.

Sequence of Nuclear receptor subfamily 1 group I member 2 (Homo sapiens) (O75469 whole entry, looked up): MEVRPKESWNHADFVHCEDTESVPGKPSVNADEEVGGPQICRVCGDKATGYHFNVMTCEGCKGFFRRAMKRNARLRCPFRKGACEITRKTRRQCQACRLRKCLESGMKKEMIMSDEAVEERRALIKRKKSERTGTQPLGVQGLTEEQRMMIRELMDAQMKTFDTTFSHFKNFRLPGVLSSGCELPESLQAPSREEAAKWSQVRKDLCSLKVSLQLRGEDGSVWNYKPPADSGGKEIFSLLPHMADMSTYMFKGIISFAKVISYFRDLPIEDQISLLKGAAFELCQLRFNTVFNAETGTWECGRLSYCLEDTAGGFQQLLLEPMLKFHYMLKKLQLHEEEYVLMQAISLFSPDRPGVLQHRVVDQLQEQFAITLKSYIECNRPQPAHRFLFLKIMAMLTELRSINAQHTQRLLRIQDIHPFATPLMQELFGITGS
Sequence of Dual specificity protein kinase CLK4 (Homo sapiens) (Q9HAZ1 whole entry, looked up): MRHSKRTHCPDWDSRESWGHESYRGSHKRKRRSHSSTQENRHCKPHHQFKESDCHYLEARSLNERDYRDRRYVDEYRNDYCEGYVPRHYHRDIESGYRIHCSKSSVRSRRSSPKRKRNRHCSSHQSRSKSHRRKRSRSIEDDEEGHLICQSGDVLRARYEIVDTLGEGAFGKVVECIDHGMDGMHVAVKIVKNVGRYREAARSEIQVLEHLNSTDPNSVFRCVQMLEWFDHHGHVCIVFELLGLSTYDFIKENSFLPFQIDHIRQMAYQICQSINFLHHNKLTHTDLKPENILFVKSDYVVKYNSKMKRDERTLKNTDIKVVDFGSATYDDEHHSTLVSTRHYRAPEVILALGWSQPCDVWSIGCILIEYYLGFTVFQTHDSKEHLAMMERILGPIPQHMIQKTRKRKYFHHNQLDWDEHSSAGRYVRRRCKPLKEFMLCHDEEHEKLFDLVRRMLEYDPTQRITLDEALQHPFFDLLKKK
Sequence of Glucocorticoid receptor (Homo sapiens) (P04150 whole entry, looked up): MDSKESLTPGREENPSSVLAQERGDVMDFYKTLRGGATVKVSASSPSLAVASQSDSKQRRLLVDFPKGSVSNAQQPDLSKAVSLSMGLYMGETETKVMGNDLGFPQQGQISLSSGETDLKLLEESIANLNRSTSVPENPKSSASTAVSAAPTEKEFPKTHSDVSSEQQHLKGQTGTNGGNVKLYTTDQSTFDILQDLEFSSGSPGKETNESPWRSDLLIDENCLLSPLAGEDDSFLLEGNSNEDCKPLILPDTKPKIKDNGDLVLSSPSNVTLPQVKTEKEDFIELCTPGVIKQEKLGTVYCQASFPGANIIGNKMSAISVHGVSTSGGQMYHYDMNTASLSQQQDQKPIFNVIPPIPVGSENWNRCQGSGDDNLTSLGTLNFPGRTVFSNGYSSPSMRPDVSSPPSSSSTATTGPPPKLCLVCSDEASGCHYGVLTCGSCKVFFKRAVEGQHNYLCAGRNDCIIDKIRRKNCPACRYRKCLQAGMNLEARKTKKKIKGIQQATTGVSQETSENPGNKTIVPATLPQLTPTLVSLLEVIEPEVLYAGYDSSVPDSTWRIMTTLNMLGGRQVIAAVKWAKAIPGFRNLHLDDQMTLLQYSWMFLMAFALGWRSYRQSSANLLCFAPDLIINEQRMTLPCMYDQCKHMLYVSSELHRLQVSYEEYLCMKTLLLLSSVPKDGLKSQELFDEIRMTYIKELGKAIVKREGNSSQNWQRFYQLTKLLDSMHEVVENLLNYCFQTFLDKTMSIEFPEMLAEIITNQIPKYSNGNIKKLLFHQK
Sequence of Cytochrome P450 2D6 (Homo sapiens) (P10635 whole entry, looked up): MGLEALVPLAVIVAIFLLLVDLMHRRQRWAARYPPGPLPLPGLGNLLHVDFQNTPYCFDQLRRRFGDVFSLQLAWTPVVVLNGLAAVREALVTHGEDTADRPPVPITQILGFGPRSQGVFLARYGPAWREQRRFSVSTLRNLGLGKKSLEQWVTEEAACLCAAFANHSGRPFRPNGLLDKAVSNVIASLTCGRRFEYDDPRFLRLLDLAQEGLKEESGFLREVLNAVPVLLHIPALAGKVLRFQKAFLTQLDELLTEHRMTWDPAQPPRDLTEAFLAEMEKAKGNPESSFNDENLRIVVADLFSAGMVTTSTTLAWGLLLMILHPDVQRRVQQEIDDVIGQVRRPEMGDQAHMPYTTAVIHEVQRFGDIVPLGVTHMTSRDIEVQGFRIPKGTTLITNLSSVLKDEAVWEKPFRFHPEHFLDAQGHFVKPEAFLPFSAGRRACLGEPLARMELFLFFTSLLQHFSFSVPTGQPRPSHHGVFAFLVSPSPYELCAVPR
Sequence of Ubiquitin carboxyl-terminal hydrolase 1 (Homo sapiens) (O94782 whole entry, looked up): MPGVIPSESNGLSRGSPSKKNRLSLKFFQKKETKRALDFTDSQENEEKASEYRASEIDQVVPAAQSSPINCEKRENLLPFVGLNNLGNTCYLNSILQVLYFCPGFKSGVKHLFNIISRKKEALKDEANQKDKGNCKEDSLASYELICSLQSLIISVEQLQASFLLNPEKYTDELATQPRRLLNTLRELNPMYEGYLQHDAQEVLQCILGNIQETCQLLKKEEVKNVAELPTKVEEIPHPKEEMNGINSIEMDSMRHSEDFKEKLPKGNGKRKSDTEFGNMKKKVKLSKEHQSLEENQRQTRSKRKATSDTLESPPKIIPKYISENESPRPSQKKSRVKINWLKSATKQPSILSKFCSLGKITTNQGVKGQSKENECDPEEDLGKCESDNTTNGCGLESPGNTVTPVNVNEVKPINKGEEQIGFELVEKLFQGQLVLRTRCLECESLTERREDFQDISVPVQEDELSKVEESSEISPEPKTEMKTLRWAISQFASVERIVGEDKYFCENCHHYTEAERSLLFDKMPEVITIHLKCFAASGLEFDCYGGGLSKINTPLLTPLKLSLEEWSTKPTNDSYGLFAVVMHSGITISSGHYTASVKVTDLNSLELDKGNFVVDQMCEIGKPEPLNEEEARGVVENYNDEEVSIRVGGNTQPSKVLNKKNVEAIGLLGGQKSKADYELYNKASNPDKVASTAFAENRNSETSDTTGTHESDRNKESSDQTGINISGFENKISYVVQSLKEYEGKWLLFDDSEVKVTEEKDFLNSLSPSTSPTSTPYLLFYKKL

Regarding `C=C1CC[C@H]2C[C@@H]1C2(C)C`, the compound was classed as inactive in assay [1], in assay [2], in assay [6], in assay [9], in [11] and in assay [12]. For the same compound, the Potency result in [3], in [4], in assay [5], in [7] and in assay [10] was “inactive” each time. Also, in assay [8], the max response was 0.51%.
Turning to `CN1CCN(c2nc(-c3ccoc3)nc3ccccc23)CC1`, the outcome in assay [13] was inactive. The Potency in assay [14] was more than 46 µM. In addition, the Potency result in [15], in assay [16] and in [17] was “inactive” in each case.
As for `O=c1c(CCc2ccccc2)nc2cnc(Oc3ccccc3)nc2n1C1CC1`, in assay [13], the call was inactive. For the same compound, the Potency in [14] is more than 9.22 µM. Moreover, the Potency entry in assay [16] and in [17] was “inactive” throughout.
For `CN1CCN(c2ncc3nc(-c4cn(C)c5ccccc45)c(=O)n(C[C@H]4CCCO4)c3n2)CC1`, the compound was called inactive in [13]. The Potency in assay [14] is more than 46 µM. For the same compound, the Potency result in [16] and in [17] was “inactive” throughout.
`COc1cccc(Cn2c(=O)cnc3cnc(N(C)C)nc32)c1`: in assay [13], the outcome was inactive. Also, the Potency result in [15], in assay [16] and in assay [17] was “inactive” in each case.
As to `CCCCCCCCC/C=C/C(=O)CCc1ccc(O)c(OC)c1`, the result in assay [18], in assay [19], in assay [1], in assay [2], in [6] and in [9] was inactive. The compound was classed as inactive in assay [11] and in assay [12]. Besides, the Potency in assay [5] was 11.2 µM (active). Moreover, the max response in assay [8] was 4.66%.
Regarding `COc1ccccc1/C=C/C=O`, the call in [1], in [2], in assay [9], in assay [11] and in [12] was inactive. Further, the Potency entry in [4], in assay [5] and in assay [10] was “inactive” in each case. Further, the Potency in [7] was 25.1 µM (active). In addition, the max response in assay [8] was -3.3%.
On to `O=c1cnc2cnc(N3CCOCC3)nc2n1Cc1cccs1`, for which the outcome in assay [13] was inactive. Also, in assay [14], the Potency was more than 9.22 µM. The Potency result in assay [15], in [16] and in assay [17] was “inactive” throughout.
Consider `C=C1CC/C=C(/C)CC[C@@H]2[C@@H]1CC2(C)C`, for which the compound was called inactive in assay [18], in [19], in [1], in assay [2], in [6] and in [9]. Also, the call in assay [11] and in assay [12] was inactive. The values for the Potency in [20] and in assay [7] were 7.08 µM (active) and 3.55 µM (active), respectively. In addition, the Potency entry in [4] and in assay [10] was “inactive” each time. Besides, in assay [8], the max response was 1.11%.
With `O=C(O[C@@H]1Cc2c(O)cc(O)cc2O[C@@H]1c1ccc(O)c(O)c1)c1cc(O)c(O)c(O)c1`, the compound was called inactive in assay [18], in assay [19], in assay [1], in assay [2], in assay [6] and in assay [9]. Also, the compound was classed as inactive in assay [11] and in [12]. The Potency result in assay [20], in assay [7] and in assay [10] was “inactive” throughout. Moreover, in [5], the Potency was 12.6 µM (active). Also, in assay [8], the max response is 2.25%.
With `CCCCCCCC/C=C\CCCCCCCCCCCC(=O)O`, the compound was called inactive in assay [18], in assay [19], in [1], in assay [2], in [9] and in [11]. Moreover, in [12], the compound was called inactive. Moreover, the Potency result in assay [20], in [4] and in assay [10] was “inactive” in each case. In addition, the max response in assay [8] is 1.35%.

Source of the values: PubChem BioAssay (NCATS).
